PubChem BioAssay (NCI)
This is part of a sample that, as a whole, favours compounds with a hit. Of some 83,000 tested, about 20% had one in any assay.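 Cells were grown in 96-well plates and exposed to the test compound at a single concentration for 48 hours; results are reported as percent growth, with values below 10 considered active.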 Activity calls are given as the source filed them.

Tested on: HCT-15 colon
Experiment: NCI-60 one-dose screen, 48 h (100 = growth as untreated, 0 = no growth, -100 = all killed)
Settings: 10 µM unless noted
Description: Growth inhibition of the HCT-15 human tumor cell line is measured as a screen for anti-cancer activity. Cells are grown in 96 well plates and exposed to the test compound for 48 hours. Compounds are tested at a single concentration, which is 10^-5 M for most compounds. The reported endpoint is percent growth (GI% or GIPRCNT), where numbers from 0 - 100% represent growth inhibition, and numbers from -100% - 0 represent cell death. For example, a value of 40 represents 60% growth inhibition. A value of 0 means no net growth occurred over the course of the experiment. A value of -40 indicates 40% of cells at the beginning of the experiment died by the end of the experiment. A value of -100 means all cells are dead at the end of the experiment.
NCI-60 Human Tumor Cell Lines Screen was performed using the standard one-dose NCI protocol, which is described in more detail at https://dtp.cancer.gov/discovery_development/nci-60/default.htm.
Compounds with GIPRCNT values below 10 were considered active. Activity score was based on GIPRCNT using the following formula: […]
Score is 0 for GIPRCNT values of 100 or above, 50 for GIPRCNT values of 0, and 100 for GIPRCNT values of -100.

Row | SMILES | growth
1 | CCCC[C@H](NC(=O)[C@H]1CCCCN1C)C(=O)N(C)[C@H](C[C@@H](OC(C)=O)c1nc(C(=O)N[C@@H](Cc2ccccc2)C[C@H](C)C(=O)OCC)cs1)C(C)C | 20.4% (inactive)
2 | CCOP(=O)(Cc1ccc(C#N)cc1)OCC | 108% (inactive)
3 | Nc1nnnc2nc[nH]c12 | 20.9% (inactive)
4 | COc1ccc(/C=C\c2cc(OC)c(OC)c(OC)c2)c(NS(=O)(=O)c2ccc(Cl)cc2)c1O | 13.4% (inactive)
5 | COc1cc(C=Nc2cc(Cl)cc(Cl)c2)ccc1N(CCCl)CCCl | 96.2% (inactive)
6 | O=[N+]([O-])/C=C\c1ccc(Cl)c(Cl)c1 | 26.1% (inactive)
7 | CC[C@H](C)[C@H](NC(=O)N[C@@H](C)c1ccccc1)C(=O)N(C)[C@H](C[C@@H](OC(C)=O)c1nc(C(=O)N[C@@H](Cc2ccccc2)C[C@H](C)C(=O)OC)cs1)C(C)C | 12.3% (inactive)
8 | O=C([O][Hg][c]1ccccc1)c1ccccc1 | -62.7% (active)
9 | CC(=O)OCc1cc[c]([Hg][Cl])o1 | 5.8% (active)
10 | C[C@]12CC[C@@H]3c4ccc(Oc5nc(N6CC6)nc(N6CC6)n5)cc4CC[C@H]3[C@@H]1CCC2=O | 37.4% (inactive)
11 | CCOC(=O)N[C@H]1CCc2c(Br)c(OC)c(OC)c(OC)c2-c2ccc(SC)c(=O)cc21 | 8.88% (active)
12 | CC12CCC(O)CC1=CCC1C2CCC2(C)C(O)CCC12 (stereo not given) | 105% (inactive)
13 | C1CCC([PH+](C2CCCCC2)C2CCCCC2[PH+](C2CCCCC2)C2CCCCC2)CC1.O=C(C1[CH-]CCCC1)C1CCCC[N-]1.[Au] (stereo not given) | 2.02% (active)
14 | O=C1NC(=O)C(=Cc2cn(C(=O)c3ccccc3)c3ccccc23)C(=O)N1 | 101% (inactive)
15 | CC(=O)O[C@H](C[C@H](C(C)C)N(C)C(=O)[C@@H](NC(=O)[C@H]1CCCCN1C)C(C)C)c1nc(C(=O)N[C@@H](Cc2ccccc2)C[C@H](C)C(=O)O)c(C(C)C)s1 | 8.7% (active)
16 | COC(=O)[C@@H](C)C[C@H](Cc1ccccc1)NC(=O)c1csc([C@@H](C[C@H](C(C)C)N(C)C(=O)[C@@H](NC(=O)[C@H]2CCCN2C)C2CC2)OC(C)=O)n1 | 18.3% (inactive)
17 | CC(=O)O[C@H](C[C@H](C(C)C)N(C)C(=O)[C@@H](NC(=O)[C@H]1CCCCN1C)C(C)C)c1nc(C(=O)NC2CCC(C(=O)O)CC2)cs1 (stereo not given in full) | 70.6% (inactive)
18 | CCCCCCCCCCCCCCCCCC1OC[C@@H](COC(=O)O[C@@H](C(=O)O[C@H]2C[C@@]3(O)[C@@H](OC(=O)c4ccccc4)[C@@H]4[C@]5(OC(C)=O)CO[C@@H]5C[C@H](O)[C@@]4(C)C(=O)[C@H](OC(C)=O)C(=C2C)C3(C)C)[C@@H](NC(=O)c2ccccc2)c2ccccc2)O1 (stereo not given in full) | 100% (inactive)
19 | Cn1cc(-c2csc(-c3cn(CCN4CCOCC4)c4ccccc34)n2)c2cccnc21 | 46.5% (inactive)
20 | COC(=O)[C@@H](C)C[C@H](Cc1ccc(F)cc1)NC(=O)c1csc([C@@H](C[C@H](C(C)C)N(C)C(=O)[C@@H](NC(=O)[C@H]2CCCCN2C)C2CC2)OC(C)=O)n1 | 12.4% (inactive)

Row | SMILES | growth
21 | Nc1ccc2c(c1)oc1ccccc12 | 112% (inactive)
22 | COc1cc2c(cc1OCCCCn1c(-c3cccs3)nc3ccccc31)N=C[C@@H]1CCCN1C2=O | -11.9% (active)
23 | CC1(C)C(C(=O)c2cn(CCCCF)c3ccccc23)C1(C)C | 91.9% (inactive)
24 | O=C(Nc1ccncc1F)c1cn(CC2CC2)c2ccccc12 | 97.3% (inactive)
25 | C[C@]12CCc3nc(Nc4ccccc4F)sc3C1=CC[C@@H]1[C@@H]2CC[C@]2(C)C(=O)CC[C@@H]12 | 29.3% (inactive)
26 | C[C@@]12CC=C3c4nc(Nc5cccc(O)c5)sc4CC[C@]3(C)[C@H]1CC[C@]1(C)C(=O)CC[C@@H]21 | -47.9% (active)
27 | CC1=C(CNO)C2=C(C)C3(CC3)[C@@](C)(O)C(=O)C2=C1 | 12.1% (inactive)
28 | CC(C)[C@]12O[C@H]1[C@@H]1O[C@]13[C@]1(O[C@H]1C[C@H]1c4c(C(=O)c5ccccc5)oc(OC(=O)c5ccccc5)c4CC[C@@]13C)[C@@H]2O | 5.32% (active)
29 | Nc1cc2nc3ccccc3nc2cc1N | 88.5% (inactive)
30 | COc1ccc(C2=N[C@@H](Cc3ccccc3)C(=O)Nc3ccsc32)cc1 | 34.7% (inactive)
31 | CC[C@]12C=CCN3CC[C@]4(C(=C(C(=O)OC)C1)Nc1cc(OC)c(OC(C)=O)cc14)[C@@H]32 | 21% (inactive)
32 | Cc1ccccc1NC(=NCCCN1CC1)Nc1ccccc1C | 96% (inactive)
33 | COc1ccc(C2=CC(c3ccc(OC)c(OC)c3)c3c(c4ccccc4oc3=O)O2)cc1OC (stereo not given) | 13.6% (inactive)
34 | ClC1=C(Cl)C(Cl)(C2(Cl)C(Cl)=C(Cl)C(Cl)=C2Cl)C(Cl)=C1Cl | -41.9% (active)
35 | Cc1ccc(C(Cc2ccccc2)NCCO)cc1 (stereo not given) | 103% (inactive)
36 | CCNc1nc(Cl)nc(NCC)n1 | 112% (inactive)
37 | Clc1cc(N2CC2)nc(N2CC2)n1 | 72.5% (inactive)
38 | COc1cc2ncnc(Nc3ccc(F)c(Cl)c3)c2cc1OCC(=O)N1CCN(C)CC1 | 93.4% (inactive)
39 | COC(=O)[C@@H](C)C[C@H](Cc1ccccc1)NC(=O)c1csc([C@@H](C[C@H](C(C)C)N(C)C(=O)[C@@H](NC(=O)CN(C)C)C2CC2)OC(C)=O)n1 | 14.6% (inactive)
40 | CC(=O)O[C@H](C[C@H](C(C)C)N(C)C(=O)[C@@H](NC(=O)[C@H]1CCCN1C)C(C)C)c1nc(C(=O)N[C@@H](Cc2ccccc2)C[C@H](C)C(=O)O)c(C)s1 | 17.7% (inactive)
